Measurements published in PubChem BioAssay (EPA / NIEHS).
Calls of active or inactive are those of the source. The calls were made as follows: active = hit-call score of the fitted dose curve at least 0.9, where 1 is the maximum; inactive = score below 0.9.

Each compound was assayed on Interleukin 6 (IL6), IL6 (gene 3569) (assay: LTEA_HepaRG_IL6: Life Technologies and Expression Analysis (LTEA) Assay for Interleukin 6 (IL6) using HepaRG (AID 2283509)). Details: mRNA level, 48 h; actives raise or lower the signal.
Procedure: LTEA_HepaRG is a cell based, multiplexed-readout assay that uses HepaRG, a human liver cell line, with measurements taken at 48 hours after chemical dosing on a 96-well plate.LTEA_HepaRG_IL6 is one of 102 assay component(s) measured in the LTEA HepaRG cell culture assay. It is a marker of Inflammation.Data from the assay component LTEA_HepaRG_IL6 was analyzed into 1 endpoint. This assay endpoint, LTEA_HepaRG_IL6, was analyzed with bidirectional fitting relative to DMSO as the negative control and baseline of activity. Using a type of inducible reporter, measures of mRNA induction for gain or loss-of-signal activity can be used to understand regulation of transcription factor activity. To generalize the intended target to other relatable targets, this assay endpoint is annotated to the cytokine intended target family, where the subfamily is interleukins.
A total of 1060 chemcials from the ToxCast library were tested in eight-point concentration-response experiments. Cell culture and cytotoxicity assays were conducted at Thermo Fisher Scientific's Custom Services facility (Madison, WI). A single lot of human HepaRG cells (Thermo Fisher Scientific, Frederick, MD) was used for the cell culture experiments. 96-well format collagen type I coated plates of human HepaRG cells were prepared using established methods. Briefly, cryopreserved HepaRG cells were thawed, plated at a density of approximately 100,000 cells/well in HepaRG Thaw, Plate, and General Purpose media (HPRG770, Thermo Fisher Scientific), and incubated for 48 hours. 0.5% DMSO was selected as vehicle control to balance the requisite need of DMSO in HepaRG cultures to maintain differentiation (for example, baseline metabolism, proportions of hepatocytes vs. cholangiocytes), while enabling further hepatic receptor pathway activation (for example, PXR and CAR) in response to chemical exposure. 48 hours after plating, the culture medium was replaced with HepaRG Serum-Free Incudtion Media. Cells were exposed to each test chemical in duplicate and maintained in CO2 incubators for another 48 hours. Chemical plates were thawed to room temperature and 200x concentrations of treatment groups were prepared. 8-point conentration-reponse curves were made with the highest exposure at 100 uM, followed by half-log dilutions, all in 0.5% DMSO. Each test plate contained variouse controls, induction positive controls (1mM phenobarbital), cytotoxicity positive controls ([…] aflatoxin B1), vehicle controls (0.5% DMSO), and total lysis controls (0.5% DMSO). Cell morphology images were taken using an Essen IncuCyte FLR automated microscope, with six 96-well plates imaged in about 24 minutes. Images were captured and exported and JPEG files. Spent culture media was transfered to black-well plates for the LDH assay, and remaining media was sorted at -80 C for later use. Cells were treated with RLT buffer and frozen until shipped for gene expression analysis. Total RNA was isolated from the cell suspension in 75 uL of Buffer RLT (Qiagen, Germantown, MD 20874) by Quintiles/Expression Analysis (Durham, NC) using a custom isolation procedure. Total RNA from each plate well was transferred to a preamplification plate. Fluidigm's 96.96 Dynamic ArrayTM (Fluidigm, Amsterdam, the Netherlands) technology was used for gene expression analyses by quantitative reverse transcription polymerase chain reaction (qRT-PCR, performed by Quintiles/Expression Analysis, Durham, NC)89. Standard TaqManTM Assays (Applied Biosystems/ThermoFisher Scientific, Foster City, CA) were used to assess the expression of 93 genes selected based on their selectivity and sensitivity to important hepatic receptors known to be modulated by environmental chemicals; importance in human hepatocyte functionality; and hepatotoxicity. […]

Row | Structure (SMILES) | outcome | AC50
1 | Cc1ccc(N=CN(C)C=Nc2ccc(C)cc2C)c(C)c1 | inactive | 
2 | CCOP(=S)(OCC)Oc1nc(Cl)n(C(C)C)n1 | inactive | 
3 | CCOP(=O)(OCC)Oc1nc(Cl)c(Cl)cc1Cl | inactive | 
4 | O=C(O)c1c(Cl)ccc2cc(Cl)cnc12 | inactive | 
5 | CCCN(CC)CC1COC2(CCC(C(C)(C)C)CC2)O1 (stereo not given) | inactive | 
6 | O=P(O)(O)CCCl | inactive | 
7 | O=C(Nc1ccccc1-c1ccc(Cl)cc1)c1cccnc1Cl | inactive | 
8 | N#Cc1c[nH]cc1-c1cccc2c1OC(F)(F)O2 | inactive | 
9 | Clc1nc(Cl)nc(Nc2ccccc2Cl)n1 | inactive | 
10 | CC1(C)CCC(=Cc2ccc(Cl)cc2)C1(O)Cn1cncn1 (stereo not given) | inactive | 
11 | Clc1cccc(C(Cl)(Cl)Cl)n1 | inactive | 
12 | N#Cc1c(Cl)cccc1Cl | inactive | 
13 | CCOc1nc(F)cc2nc(S(=O)(=O)Nc3c(Cl)cccc3Cl)nn12 |  | 29.8 µM (active)
14 | CCN(CC)c1nc(C)cc(OP(=S)(OC)OC)n1 | inactive | 
15 | CC(C)Nc1nc(Cl)nc(NC(C)C)n1 | inactive | 
16 | COC(=O)NC(=S)Nc1ccccc1NC(=S)NC(=O)OC | inactive | 
17 | Nc1c(Cl)c(Cl)nc(C(=O)O)c1Cl | inactive | 
18 | CN=C=S | inactive | 
19 | CCN(CC)C(=O)C(C)Oc1cccc2ccccc12 (stereo not given) | inactive | 
20 | CC(C)=CC1C(C(=O)OCc2coc(Cc3ccccc3)c2)C1(C)C (stereo not given) | inactive | 

Row | Structure (SMILES) | outcome | AC50
21 | COc1cc(Cl)c(OC)cc1Cl | inactive | 
22 | C=C(C)CN(CC)c1c([N+](=O)[O-])cc(C(F)(F)F)cc1[N+](=O)[O-] | inactive | 
23 | CCNP(=S)(OC)O/C(C)=C/C(=O)OC(C)C (stereo not given) | inactive | 
24 | CC(C)Oc1cccc(NC(=O)c2ccccc2C(F)(F)F)c1 | inactive | 
25 | O=C1C2CC=CCC2C(=O)N1SC(Cl)(Cl)Cl (stereo not given) | inactive | 
26 | CC1(C)CON(Cc2ccccc2Cl)C1=O | inactive | 
27 | CCCCOCN(C(=O)CCl)c1c(CC)cccc1CC | inactive | 
28 | CC1(C)C(C(=O)OC(C#N)c2cccc(Oc3ccccc3)c2)C1(C)C (stereo not given) | inactive | 
29 | Nc1cnn(-c2ccccc2)c(=O)c1Cl | inactive | 
30 | CC(C)N1C(=O)c2ccccc2NS1(=O)=O | inactive | 
31 | OC(c1ccc(Cl)cc1)(c1ccc(Cl)cc1)C(Cl)(Cl)Cl |  | 76.6 µM (active)
32 | CO/N=C(/C1=NOCCO1)c1ccccc1Oc1ncnc(Oc2ccccc2Cl)c1F |  | 28.4 µM (active)
33 | COP(=O)(OC)O/C(C)=C/C(=O)N(C)C | inactive | 
34 | COc1ccc(-c2ccccc2)cc1NNC(=O)OC(C)C | inactive | 
35 | COC(=O)N(C(=O)N1CO[C@@]2(C(=O)OC)Cc3cc(Cl)ccc3C2=N1)c1ccc(OC(F)(F)F)cc1 | inactive | 
36 | CC(C)N1C(=O)N(c2ccccc2)CSC1=NC(C)(C)C |  | 77.1 µM (active)
37 | COCC(=O)N(c1c(C)cccc1C)C(C)C(=O)OC (stereo not given) | inactive | 
38 | CS(=O)(=O)c1ccc(C(=O)C2C(=O)CCCC2=O)c([N+](=O)[O-])c1 | inactive | 
39 | Cc1c(COC(=O)[C@@H]2[C@H](/C=C(\Cl)C(F)(F)F)C2(C)C)cccc1-c1ccccc1 | inactive | 
40 | CC1(C)C(C=C(Cl)Cl)C1C(=O)OC(C#N)c1cccc(Oc2ccccc2)c1 (stereo not given) | inactive | 
